Columns and labels:
Test in all cases: log2 ratio of Biotin-Ahx-Ub-VS probe labelling (fragment/DMSO); higher = less target engagement (more negative = stronger competition), active = hit call of the paper (q ≤ 0.05, log2 ratio ≤ -1)
Settings in all cases: compound concentration: 200 uM; treatment time: 3 h
[1] = biological target: T1, OTUD6B (UniProt Q8N6M0)
T1 sequence (whole entry): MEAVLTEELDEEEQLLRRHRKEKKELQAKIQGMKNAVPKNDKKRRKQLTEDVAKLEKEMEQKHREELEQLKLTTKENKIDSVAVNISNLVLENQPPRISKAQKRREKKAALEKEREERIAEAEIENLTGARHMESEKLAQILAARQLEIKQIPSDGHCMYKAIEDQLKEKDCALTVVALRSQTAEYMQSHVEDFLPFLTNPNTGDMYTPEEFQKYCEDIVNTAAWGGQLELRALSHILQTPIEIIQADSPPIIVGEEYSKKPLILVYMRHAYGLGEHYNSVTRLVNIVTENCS
Outline: (§1)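 Labelling with Biotin-Ahx-Ub-VS (0.5 µM final, 1 h) followed a 3 h triplicate treatment of HEK293T lysate (495 µg per sample, Tris/CHAPS/IGEPAL buffer with protease inhibitors) with fragment at 200 µM or vehicle. Labelled DUBs were NeutrAvidin-enriched, digested with LysC and trypsin, and run by diaPASEF LC-MS/MS. The values, average log2 fragment/vehicle ratios by unpaired t-test, come from global-median-normalised Spectronaut label-free quantities. Proteins with ≥2 unique peptides were used.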

[2] = biological target: T2, OTUD7B (UniProt Q6GQQ9)
T2 sequence (whole entry): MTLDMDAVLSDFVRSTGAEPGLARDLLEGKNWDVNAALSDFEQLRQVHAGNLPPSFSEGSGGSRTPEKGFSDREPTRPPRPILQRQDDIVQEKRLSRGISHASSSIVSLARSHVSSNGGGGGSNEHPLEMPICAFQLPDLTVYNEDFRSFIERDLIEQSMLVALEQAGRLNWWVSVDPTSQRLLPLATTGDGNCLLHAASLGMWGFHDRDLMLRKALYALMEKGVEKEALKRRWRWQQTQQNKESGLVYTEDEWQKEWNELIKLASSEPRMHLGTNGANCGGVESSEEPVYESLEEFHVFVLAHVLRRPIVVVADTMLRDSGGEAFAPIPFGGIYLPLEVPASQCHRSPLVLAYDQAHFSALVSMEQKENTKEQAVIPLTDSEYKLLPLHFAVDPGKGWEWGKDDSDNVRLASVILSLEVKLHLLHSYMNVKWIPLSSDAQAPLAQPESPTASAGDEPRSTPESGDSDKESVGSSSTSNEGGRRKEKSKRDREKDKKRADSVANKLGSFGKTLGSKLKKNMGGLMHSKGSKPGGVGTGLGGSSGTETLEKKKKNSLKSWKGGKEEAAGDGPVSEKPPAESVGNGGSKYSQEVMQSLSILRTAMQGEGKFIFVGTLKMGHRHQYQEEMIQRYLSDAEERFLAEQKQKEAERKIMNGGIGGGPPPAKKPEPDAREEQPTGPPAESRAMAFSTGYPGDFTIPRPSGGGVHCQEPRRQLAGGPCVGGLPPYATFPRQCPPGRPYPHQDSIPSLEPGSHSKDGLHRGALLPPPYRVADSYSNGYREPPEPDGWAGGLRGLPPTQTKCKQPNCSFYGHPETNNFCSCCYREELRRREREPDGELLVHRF
Outline: as §1

[3] = biological target: PRPF8 (UniProt Q6P2Q9)
Outline: as §1

[4] = biological target: T3, PSMD7 (UniProt P51665)
T3 sequence (whole entry): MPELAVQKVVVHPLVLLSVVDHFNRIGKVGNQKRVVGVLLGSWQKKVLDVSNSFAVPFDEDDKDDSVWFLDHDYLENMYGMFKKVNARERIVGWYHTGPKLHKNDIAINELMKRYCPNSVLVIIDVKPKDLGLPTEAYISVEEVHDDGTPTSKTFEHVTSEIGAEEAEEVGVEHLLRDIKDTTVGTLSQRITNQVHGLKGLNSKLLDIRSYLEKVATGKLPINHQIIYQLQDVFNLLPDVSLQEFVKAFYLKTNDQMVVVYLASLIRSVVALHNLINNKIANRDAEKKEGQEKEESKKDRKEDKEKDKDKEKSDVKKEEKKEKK
Outline: as §1

[5] = biological target: UCHL1 (UniProt P09936)
UCHL1, sequence (P09936 whole entry, looked up): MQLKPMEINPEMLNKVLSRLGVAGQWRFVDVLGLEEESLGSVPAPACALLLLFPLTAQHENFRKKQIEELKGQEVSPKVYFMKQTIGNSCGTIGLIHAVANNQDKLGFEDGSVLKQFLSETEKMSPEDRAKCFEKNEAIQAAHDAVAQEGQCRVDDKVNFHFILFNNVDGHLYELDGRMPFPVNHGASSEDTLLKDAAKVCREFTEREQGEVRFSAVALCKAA
Outline: as §1

[6] = biological target: T4, UCHL3 (UniProt P15374)
T4 sequence (whole entry): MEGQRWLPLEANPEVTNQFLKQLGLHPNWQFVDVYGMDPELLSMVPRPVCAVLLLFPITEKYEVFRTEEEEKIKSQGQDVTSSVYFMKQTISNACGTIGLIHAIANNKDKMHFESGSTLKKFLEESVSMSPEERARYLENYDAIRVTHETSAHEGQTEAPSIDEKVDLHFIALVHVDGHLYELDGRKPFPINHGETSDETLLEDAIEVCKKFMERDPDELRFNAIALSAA
Outline: as §1

[7] = biological target: T5, UCHL5 (UniProt Q9Y5K5)
T5 sequence (whole entry): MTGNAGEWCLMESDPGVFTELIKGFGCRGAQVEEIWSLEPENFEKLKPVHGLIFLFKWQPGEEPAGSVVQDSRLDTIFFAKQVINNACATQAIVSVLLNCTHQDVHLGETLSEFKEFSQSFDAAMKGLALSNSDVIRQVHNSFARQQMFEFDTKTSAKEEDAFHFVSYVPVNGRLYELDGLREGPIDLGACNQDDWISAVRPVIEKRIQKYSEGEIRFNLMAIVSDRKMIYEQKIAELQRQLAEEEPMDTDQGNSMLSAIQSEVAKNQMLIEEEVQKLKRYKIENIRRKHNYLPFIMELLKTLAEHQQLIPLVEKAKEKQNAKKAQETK
Outline: as §1

[8] = biological target: USP10 (UniProt Q14694)
USP10, sequence (Q14694 whole entry): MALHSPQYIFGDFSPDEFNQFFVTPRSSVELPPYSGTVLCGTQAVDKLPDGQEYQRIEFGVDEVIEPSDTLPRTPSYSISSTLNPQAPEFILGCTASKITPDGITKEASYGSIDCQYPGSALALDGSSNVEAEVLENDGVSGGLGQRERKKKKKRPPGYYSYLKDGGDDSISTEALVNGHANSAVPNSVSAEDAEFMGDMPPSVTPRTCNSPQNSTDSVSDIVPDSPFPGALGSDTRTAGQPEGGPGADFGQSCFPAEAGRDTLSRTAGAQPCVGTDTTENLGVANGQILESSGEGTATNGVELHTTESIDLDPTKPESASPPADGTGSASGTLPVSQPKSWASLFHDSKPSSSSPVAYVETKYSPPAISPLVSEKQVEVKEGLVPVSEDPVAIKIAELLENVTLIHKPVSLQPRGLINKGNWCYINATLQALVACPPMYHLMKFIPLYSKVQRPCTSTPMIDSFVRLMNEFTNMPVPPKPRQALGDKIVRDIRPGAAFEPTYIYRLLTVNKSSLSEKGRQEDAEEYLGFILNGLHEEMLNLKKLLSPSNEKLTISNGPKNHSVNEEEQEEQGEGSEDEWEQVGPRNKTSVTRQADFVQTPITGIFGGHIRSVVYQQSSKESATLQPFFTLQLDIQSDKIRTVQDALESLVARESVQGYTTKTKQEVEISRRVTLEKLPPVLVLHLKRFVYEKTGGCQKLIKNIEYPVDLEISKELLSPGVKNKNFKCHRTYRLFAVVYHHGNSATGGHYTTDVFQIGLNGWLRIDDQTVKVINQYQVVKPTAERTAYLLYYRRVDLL
Outline: as §1

[9] = biological target: T6, USP15 (UniProt Q9Y4E8)
T6 sequence (whole entry): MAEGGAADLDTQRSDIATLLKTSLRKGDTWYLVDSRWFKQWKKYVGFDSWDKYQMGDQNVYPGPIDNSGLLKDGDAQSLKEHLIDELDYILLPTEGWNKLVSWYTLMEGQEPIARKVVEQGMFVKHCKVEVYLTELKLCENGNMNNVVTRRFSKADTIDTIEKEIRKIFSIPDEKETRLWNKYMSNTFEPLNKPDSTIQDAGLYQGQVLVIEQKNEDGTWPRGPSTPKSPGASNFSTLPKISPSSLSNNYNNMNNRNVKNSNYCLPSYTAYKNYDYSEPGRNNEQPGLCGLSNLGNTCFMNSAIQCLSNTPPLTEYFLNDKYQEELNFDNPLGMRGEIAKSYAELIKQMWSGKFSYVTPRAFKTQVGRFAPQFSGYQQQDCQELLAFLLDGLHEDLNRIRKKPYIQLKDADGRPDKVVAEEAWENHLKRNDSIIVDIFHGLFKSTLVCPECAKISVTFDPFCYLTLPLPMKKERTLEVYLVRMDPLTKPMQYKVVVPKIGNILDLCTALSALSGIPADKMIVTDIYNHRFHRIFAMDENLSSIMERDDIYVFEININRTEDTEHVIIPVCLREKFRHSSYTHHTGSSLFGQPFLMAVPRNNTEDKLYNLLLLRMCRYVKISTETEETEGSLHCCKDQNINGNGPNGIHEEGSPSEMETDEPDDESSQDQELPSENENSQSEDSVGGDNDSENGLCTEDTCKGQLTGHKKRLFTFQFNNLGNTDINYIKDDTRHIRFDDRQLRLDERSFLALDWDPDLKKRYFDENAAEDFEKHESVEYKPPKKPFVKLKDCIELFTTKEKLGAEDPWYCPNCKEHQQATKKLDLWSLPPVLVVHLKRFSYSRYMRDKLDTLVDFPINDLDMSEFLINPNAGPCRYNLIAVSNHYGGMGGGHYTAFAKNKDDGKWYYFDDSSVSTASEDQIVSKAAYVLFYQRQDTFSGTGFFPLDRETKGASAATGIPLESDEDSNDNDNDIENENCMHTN
Outline: as §1

[10] = biological target: USP16 (UniProt Q9Y5T5)
USP16, sequence (Q9Y5T5 whole entry, looked up): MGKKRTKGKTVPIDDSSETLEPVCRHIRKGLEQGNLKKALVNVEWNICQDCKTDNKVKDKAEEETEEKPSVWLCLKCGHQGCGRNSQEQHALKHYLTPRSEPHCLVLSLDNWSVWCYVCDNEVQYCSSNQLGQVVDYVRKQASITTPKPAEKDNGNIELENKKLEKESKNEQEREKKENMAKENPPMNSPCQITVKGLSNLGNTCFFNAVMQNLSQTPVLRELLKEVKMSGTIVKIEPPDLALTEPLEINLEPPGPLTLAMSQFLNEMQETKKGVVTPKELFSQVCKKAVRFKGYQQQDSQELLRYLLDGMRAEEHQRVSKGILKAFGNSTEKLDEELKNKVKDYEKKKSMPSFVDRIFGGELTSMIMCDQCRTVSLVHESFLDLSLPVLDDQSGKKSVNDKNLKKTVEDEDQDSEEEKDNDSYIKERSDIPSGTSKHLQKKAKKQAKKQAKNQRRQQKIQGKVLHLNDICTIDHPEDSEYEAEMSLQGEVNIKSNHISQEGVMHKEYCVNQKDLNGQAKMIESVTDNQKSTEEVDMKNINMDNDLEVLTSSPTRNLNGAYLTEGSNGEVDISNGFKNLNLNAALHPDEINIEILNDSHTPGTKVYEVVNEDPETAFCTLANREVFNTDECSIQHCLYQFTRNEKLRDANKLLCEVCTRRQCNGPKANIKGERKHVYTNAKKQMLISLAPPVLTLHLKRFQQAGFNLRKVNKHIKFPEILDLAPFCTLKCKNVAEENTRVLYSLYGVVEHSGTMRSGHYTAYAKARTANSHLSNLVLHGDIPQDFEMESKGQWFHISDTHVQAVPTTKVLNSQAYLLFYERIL
Outline: as §1

Measured: log2 ratio of Biotin-Ahx-Ub-VS probe labelling

CC(NC(=O)CCl)c1ccc2[nH]ncc2c1 (stereo not given)
inactive: [1] -0.241 | [3] -0.0557 | [4] -0.245 | [6] 0.289 | [7] -0.328 | [8] -0.179 | [9] -0.271 | [10] -0.601
active: [2] -1.52 | [5] -1.1
